{"source": "PubChem BioAssay (Tox21)", "note": "Several values for one entry are separate records, joined by “and”; a condition that tells them apart may be missing. Equal values may be shown once. Inconclusive results are not listed. A call without a number means that no potency is given here. Unmarked numbers belong to inactive results. Activity calls are given as the source filed them. Calls come from the whole dose curve; as a rule, active = well fitted curve in the direction sought with a large enough effect in the repeat runs; inconclusive = weak or mixed curves; inactive = no such curve, though single readings can be large; an effect the other way counts as inactive or inconclusive. Potency is the fitted concentration of half-maximal effect.", "data": [{"assay": "A CellTox Green Cytotoxicity Assay to monitor cytotoxicity in HEK293 cells - 16 hour (AID 1224888); note: nearly all actives have a fitted effect of over 35% in size", "details": "CellTox Green fluorescence; series mostly up to 76.8 µM", "outline": "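Cells (HEK293, 600/well) and dye reagent are dispensed together. After 5 h at 37 C, 23 nL compound is pinned in. Plates stay at 37 C for 40 h with fluorescence read at 0h, 8h, 16h, 24h, 32h and 40h.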", "values": [{"smiles": "O=[N+]([O-])c1cc(C(F)(F)F)c(Cl)c([N+](=O)[O-])c1Nc1ncc(C(F)(F)F)cc1Cl", "Potency": "49000 nM (active)"}, {"smiles": "CC#C[C@]1(O)CC[C@H]2[C@@H]3C[C@H](C)C4=CC(=O)CC[C@]4(C)[C@H]3CC[C@@]21C", "Potency": "inactive"}, {"smiles": "CNC(=O)O/N=C(\\C)C(C)S(C)(=O)=O", "note": "(stereo unspecified)", "Potency": "inactive"}, {"smiles": "O=P(Cl)(Cl)Cl", "Potency": "inactive"}, {"smiles": "O=Cc1ccccc1", "Potency": "inactive"}, {"smiles": "N#Cc1c[nH]cc1-c1cccc2c1OC(F)(F)O2", "Potency": "inactive"}, {"smiles": "COc1nc(C)nc(NC(=O)NS(=O)(=O)c2ccccc2Cl)n1", "Potency": "inactive"}, {"smiles": "O.O.O.O=C([O-])[C@H]([O-])[C@@H]([O-])C(=O)[O-].O=C([O-])[C@H]([O-])[C@@H]([O-])C(=O)[O-].[K+].[K+].[Sb+3].[Sb+3]", "Potency": "inactive"}, {"smiles": "CCC[CH2][Sn]([CH2]CCC)([CH2]CCC)[O][Sn]([CH2]CCC)([CH2]CCC)[CH2]CCC", "Potency": "1700 nM (active)"}, {"smiles": "C#CCO", "Potency": "inactive"}, {"smiles": "ClCBr", "Potency": "inactive"}, {"smiles": "COP(=S)(OC)Oc1nc(Cl)c(Cl)cc1Cl", "Potency": "inactive"}, {"smiles": "CC(=O)[O][Sn]([c]1ccccc1)([c]1ccccc1)[c]1ccccc1", "Potency": "347 nM (active)"}, {"smiles": "CCCCCON=O", "Potency": "inactive"}, {"smiles": "OCC(Br)CBr", "note": "(stereo unspecified)", "Potency": "inactive"}, {"smiles": "N#CC(C#N)=NNc1cccc(Cl)c1", "Potency": "inactive"}, {"smiles": "CO/N=C(/C1=NOCCO1)c1ccccc1Oc1ncnc(Oc2ccccc2Cl)c1F", "Potency": "inactive"}, {"smiles": "CC(C)C(Nc1ccc(C(F)(F)F)cc1Cl)C(=O)OC(C#N)c1cccc(Oc2ccccc2)c1", "note": "(stereo unspecified)", "Potency": "inactive"}, {"smiles": "COP(=O)(OC)O/C(=C\\Cl)c1cc(Cl)c(Cl)cc1Cl", "Potency": "inactive"}, {"smiles": "CCCN", "Potency": "inactive"}, {"smiles": "CSSC", "Potency": "inactive"}, {"smiles": "CC(C)(C)c1ccc(OP(=O)(Oc2ccccc2)Oc2ccccc2)cc1", "Potency": "inactive"}, {"smiles": "C=CCBr", "Potency": "inactive"}, {"smiles": "CC(C)=CCN1CC[C@@]2(C)c3cc(O)ccc3C[C@@H]1[C@@H]2C", "Potency": "inactive"}, {"smiles": "CC[C@]1(O)CC[C@H]2[C@@H]3CCC4=CCCC[C@@H]4[C@H]3CC[C@@]21C", "Potency": "inactive"}, {"smiles": "O=C1C(Cl)=C(Cl)C(=O)C(Cl)=C1Cl", "Potency": "inactive"}, {"smiles": "ClC(Cl)C(Cl)(Cl)Cl", "Potency": "inactive"}, {"smiles": "CO/N=C(\\C(=O)OC)c1ccccc1CO/N=C(\\C)c1cccc(C(F)(F)F)c1", "Potency": "inactive"}, {"smiles": "Clc1c(Cl)c(Cl)c(Cl)c(Cl)c1Cl", "activity change": "-13.4% [at 6.97 µM, stronger effect = higher value]"}, {"smiles": "CCNS(=O)(=O)C(F)(F)C(F)(F)C(F)(F)C(F)(F)C(F)(F)C(F)(F)C(F)(F)C(F)(F)F", "Potency": "inactive"}, {"smiles": "CC(C)N(C(=O)SC/C(Cl)=C/Cl)C(C)C", "Potency": "inactive"}, {"smiles": "CSC1=N[C@@](C)(c2ccccc2)C(=O)N1Nc1ccccc1", "Potency": "inactive"}, {"smiles": "CCn1cc[n+](C)c1", "note": "(tested in a mixture with another compound)", "Potency": "inactive"}, {"smiles": "c1ccc2c(c1)cc1ccc3cccc4ccc2c1c34", "Potency": "inactive"}]}, {"assay": "qHTS RealTime-Glo MT Cell Viability Assay in HepG2 cells - 0 hour (AID 1224889); note: nearly all actives have a fitted effect of over 50% in size", "details": "RealTime-Glo luminescence; series mostly up to 76.8 µM", "outline": "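HepG2 cells were seeded at 600 cells/well together with NanoLuc luciferase and a cell-permeant prosubstrate, preincubated 5 h at 37 C/5% CO2, then pin-dosed with compounds in DMSO. Nonlytic luminescence from viable cells was read at each time point.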", "values": [{"smiles": "O=[N+]([O-])c1cc(C(F)(F)F)c(Cl)c([N+](=O)[O-])c1Nc1ncc(C(F)(F)F)cc1Cl", "Potency": "inactive"}, {"smiles": "CC#C[C@]1(O)CC[C@H]2[C@@H]3C[C@H](C)C4=CC(=O)CC[C@]4(C)[C@H]3CC[C@@]21C", "Potency": "2.68 µM (active)"}, {"smiles": "CNC(=O)O/N=C(\\C)C(C)S(C)(=O)=O", "note": "(stereo unspecified)", "Potency": "inactive"}, {"smiles": "O=P(Cl)(Cl)Cl", "Potency": "inactive"}, {"smiles": "O=Cc1ccccc1", "Potency": "inactive"}, {"smiles": "N#Cc1c[nH]cc1-c1cccc2c1OC(F)(F)O2", "Potency": "inactive"}, {"smiles": "COc1nc(C)nc(NC(=O)NS(=O)(=O)c2ccccc2Cl)n1", "Potency": "inactive"}, {"smiles": "c1ccc(N=NNc2ccccc2)cc1", "Potency": "inactive"}, {"smiles": "O.O.O.O=C([O-])[C@H]([O-])[C@@H]([O-])C(=O)[O-].O=C([O-])[C@H]([O-])[C@@H]([O-])C(=O)[O-].[K+].[K+].[Sb+3].[Sb+3]", "Potency": "inactive"}, {"smiles": "Nc1ccc(N=Nc2ccccc2)cc1", "Potency": "inactive"}, {"smiles": "CCC[CH2][Sn]([CH2]CCC)([CH2]CCC)[O][Sn]([CH2]CCC)([CH2]CCC)[CH2]CCC", "activity change, negative = cytotoxicity": "23.4% [at 6.97 µM]"}, {"smiles": "C#CCO", "Potency": "inactive"}, {"smiles": "ClCBr", "Potency": "inactive"}, {"smiles": "COP(=S)(OC)Oc1nc(Cl)c(Cl)cc1Cl", "Potency": "inactive"}, {"smiles": "CCCCCON=O", "Potency": "inactive"}, {"smiles": "OCC(Br)CBr", "note": "(stereo unspecified)", "Potency": "inactive"}, {"smiles": "[O]=[Cr](=[O])([OH])[O][Cr](=[O])(=[O])[OH]", "Potency": "inactive"}, {"smiles": "N#CC(C#N)=NNc1cccc(Cl)c1", "Potency": "24.5 µM (active)"}, {"smiles": "CO/N=C(/C1=NOCCO1)c1ccccc1Oc1ncnc(Oc2ccccc2Cl)c1F", "Potency": "inactive"}, {"smiles": "CC(C)C(Nc1ccc(C(F)(F)F)cc1Cl)C(=O)OC(C#N)c1cccc(Oc2ccccc2)c1", "note": "(stereo unspecified)", "Potency": "inactive"}, {"smiles": "[Cl-].[Cl-].[Sn+2]", "Potency": "inactive"}, {"smiles": "CCCN", "Potency": "inactive"}, {"smiles": "O=S1OCC2C(CO1)C1(Cl)C(Cl)=C(Cl)C2(Cl)C1(Cl)Cl", "note": "(stereo unspecified)", "Potency": "inactive"}, {"smiles": "CSSC", "Potency": "inactive"}, {"smiles": "CC(C)(C)c1ccc(OP(=O)(Oc2ccccc2)Oc2ccccc2)cc1", "Potency": "inactive"}, {"smiles": "C=CCBr", "Potency": "inactive"}, {"smiles": "CC(C)=CCN1CC[C@@]2(C)c3cc(O)ccc3C[C@@H]1[C@@H]2C", "Potency": "inactive"}, {"smiles": "CC[C@]1(O)CC[C@H]2[C@@H]3CCC4=CCCC[C@@H]4[C@H]3CC[C@@]21C", "Potency": "inactive"}, {"smiles": "O=C1C(Cl)=C(Cl)C(=O)C(Cl)=C1Cl", "Potency": "9.74 µM (active) and 12.3 µM (active)"}, {"smiles": "ClC(Cl)C(Cl)(Cl)Cl", "Potency": "inactive"}, {"smiles": "CO/N=C(\\C(=O)OC)c1ccccc1CO/N=C(\\C)c1cccc(C(F)(F)F)c1", "Potency": "inactive"}, {"smiles": "Clc1c(Cl)c(Cl)c(Cl)c(Cl)c1Cl", "activity change, negative = cytotoxicity": "6.05% [at 6.97 µM]"}, {"smiles": "CCNS(=O)(=O)C(F)(F)C(F)(F)C(F)(F)C(F)(F)C(F)(F)C(F)(F)C(F)(F)C(F)(F)F", "Potency": "inactive"}, {"smiles": "CC(C)N(C(=O)SC/C(Cl)=C/Cl)C(C)C", "Potency": "inactive"}, {"smiles": "CSC1=N[C@@](C)(c2ccccc2)C(=O)N1Nc1ccccc1", "Potency": "inactive"}, {"smiles": "CCn1cc[n+](C)c1", "note": "(tested in a mixture with another compound)", "Potency": "inactive"}, {"smiles": "c1ccc2c(c1)cc1ccc3cccc4ccc2c1c34", "Potency": "inactive"}]}]}
